Source: PubChem
Many of the other results were omitted from the sample, so hits are more common in it than they were.
MARV entry inh: blocks Marburg virus binding to or entry into cells; Marburg virus pseudotyped entry inhibition, cell reporter; Potency, µM (highest dose often 37.8 µM), actives largely listed as inhibitors; 300,000 compounds, 1.8% hits; calls by dose curve; tested in HEK293 cells
Shiga inhibitor: inhibitors of Shiga toxin in Vero cells | Vero cells, Shiga toxin protein synthesis inhibition reporter | inhibition, % at 38.7 µM | 290,000 compounds, 9.2% hits; in the data active = inhibition mostly above about 28%, no sharp cut-off; inactive = mostly below about 43%
Lassa entry inh: blocks Lassa virus binding to or entry into cells. AID 540256. Potency, µM (series often up to 37.9 µM), most hits filed as inhibitors. Lassa virus pseudotype entry inhibition, cell reporter. 300,000 compounds, 1.2% hits; calls by dose curve; tested in HEK293 cells; also: nearly all actives have a fitted effect of over 50% in size
AMA1-RON2 inh: disrupts binding of P. falciparum AMA1 to RON2. 360,000 compounds, 0.2% hits. AlphaScreen AMA1-biotinylated RON2 peptide binding. Potency, µM (series often up to 58.2 µM), most hits filed as inhibitors. AID 720542; active = well fitted inhibition curve with a large enough effect; inconclusive = small, poorly fitted or top-dose-only effect; inactive = no such curve, though single readings can be large or run the other way; also: nearly all actives have a fitted effect of over 45% in size
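AMA1 (3D7) with his tag at 25 nM final met compounds first, then biotinylated RON2 peptide at 25 nM; detection used donor plus acceptor beads, 10 µg/mL apiece, read by AlphaScreen after 30 min at room temperature.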
CHX counter: affects cycloheximide protein synthesis inhibition readout, counter-screen. 300,000 compounds, 12% hits. cell reporter, cycloheximide protein synthesis inhibition counterscreen. max response, %; in the data active = max response mostly above about 13%, no sharp cut-off; inactive = mostly below about 14%; also: read at 38.3 µM for the half of the compounds with a filed dose
Of the large screens only hits and unclear results are named; the others gave an inactive call; ! = a repeat was not active.

CCc1ccc(CNC(=O)COc2cc(=O)n(CC)c3ccccc23)cc1	none (no result: Shiga inhibitor, AMA1-RON2 inh, CHX counter)
CC(C)N=C1NN=C(c2ccc(Cl)c(Cl)c2)CS1	MARV entry inh inconclusive, Shiga inhibitor 102, CHX counter 38
CC(C)(C)c1ccc(NC(=O)C(=O)C2C(=O)Nc3ccccc32)cc1 (stereo not drawn)	Shiga inhibitor 49, CHX counter 32 (no result: MARV entry inh, Lassa entry inh)
CC1OC(OC2CCC3(C)C(CCC4C3CC(O)C3(C)C(C5=CC(=O)OC5)CCC43O)C2)CC(O)C1OC1CC(O)C(OC2CC(O)C(OC3OC(CO)C(O)C(O)C3O)C(C)O2)C(C)O1 (stereo not drawn)	none (no result: MARV entry inh, Lassa entry inh, AMA1-RON2 inh)
COc1cc(/C=C/c2cc(C(=O)O)c3ccccc3n2)cc(OC)c1O	none
COC(=O)COc1ccc(S(=O)(=O)Nc2ccc3c(c2)OCCO3)cc1Cl	none
Cc1ccc2nc(-c3ccc(NC(=O)c4ccc(S(C)(=O)=O)cc4)cc3)sc2c1	none (no result: MARV entry inh, Shiga inhibitor, AMA1-RON2 inh, CHX counter)
O=C(Cc1ccccc1)NC(=S)Nc1ccc2oc(-c3ccccc3F)nc2c1	Shiga inhibitor 50, Lassa entry inh inconclusive
OC[C@@H]1CN(Cc2ccc(Cl)cc2)C[C@H](n2cnc3c(NC4CCC4)ncnc32)O1	none (no result: MARV entry inh, Shiga inhibitor, Lassa entry inh, CHX counter)
COc1ccc(OCC(=O)Nc2ccc(N3CCN(C(=O)c4ccccc4)CC3)c(Cl)c2)cc1	MARV entry inh inconclusive, Lassa entry inh inconclusive
Cc1ccc(OC2CCN(C(=O)[C@H]3O[C@@H](n4cnc5c(N)ncnc54)[C@H](O)[C@@H]3O)CC2)cc1	none (no result: MARV entry inh, Shiga inhibitor, Lassa entry inh, CHX counter)
Cc1nn(S(=O)(=O)c2ccc(C(C)C)cc2)c(C)c1S(=O)(=O)N1CCCCCC1	none (no result: MARV entry inh, Shiga inhibitor, AMA1-RON2 inh, CHX counter)
COc1cccc(NC(=O)CN(C)C(=O)c2ccccc2-c2nc3ccccc3s2)c1	MARV entry inh 7.1µM (no result: Shiga inhibitor, CHX counter)
CC(C)C[C@H]1C(=O)N2CCCC2[C@]2(O)O[C@](NC(=O)[C@@H]3C=C4c5cccc6[nH]cc(c56)CC4N(C)C3)(C(C)C)C(=O)N12 (stereo partly drawn)	none
CN(C)CCSc1nnc2sc3ccccc3n12	none
CC1(C(=O)NS(=O)(=O)c2ccccc2Cl)CCN1C(=O)CCc1cccs1 (stereo not drawn)	none (no result: MARV entry inh, Shiga inhibitor, Lassa entry inh, CHX counter)
CC(C)(C)c1ccc(C(=O)Nc2ccccc2C(=O)NCCN2CCOCC2)cc1	CHX counter 13 (no result: MARV entry inh, Lassa entry inh)
O=C(Cc1ccccc1F)Nc1cccc2cccnc12	Shiga inhibitor 29, Lassa entry inh inconclusive, CHX counter 24
CSc1nc2ccc(NC(=O)C3CCCO3)cc2s1 (stereo not drawn)	MARV entry inh inconclusive, Shiga inhibitor 112, Lassa entry inh inconclusive, CHX counter 40
O=C(N/N=C\c1cn(-c2ccccc2)nc1-c1ccccc1)c1ccc2c(c1)OCO2	MARV entry inh inconclusive, CHX counter 15.6
CCc1cccc(C)c1NC(=O)C1CCCO1 (stereo not drawn)	none
O=[N+]([O-])c1cccnc1N1CCCCC1	none
O=C(NC(=S)NC(c1ccccc1)c1ccncc1)c1ccccc1 (stereo not drawn)	MARV entry inh 6.5µM, Lassa entry inh inconclusive
COc1cccc(CN2CC34CCC(CC3S2(=O)=O)O4)c1 (stereo not drawn)	none (no result: MARV entry inh, Lassa entry inh, AMA1-RON2 inh)
COC(=O)CNC(=S)NC(=O)c1ccc(C(C)(C)C)cc1	Shiga inhibitor 78, CHX counter 32
COc1ccc(C(=O)O/N=C(\N)c2ccccn2)cc1	MARV entry inh inconclusive, Lassa entry inh inconclusive
CCOc1ccc(CNC(=O)c2cc3oc4ccccc4c3n2C)cc1	MARV entry inh 4µM, Lassa entry inh inconclusive
O=C(OCc1nc2ccccc2s1)c1cnccn1	Shiga inhibitor 93.1, CHX counter 32.2
COc1ccc(OC)c(NC(=O)c2cc(S(=O)(=O)N3CCCC3)cn2C)c1	none (no result: MARV entry inh, Lassa entry inh)
O=C(NCc1cccnc1)c1ccc(NC(=O)c2ccc(Br)cc2)cc1	MARV entry inh inconclusive, Lassa entry inh inconclusive
O=C(Cc1ccccc1)N/N=C/c1ccc(OC(=O)/C=C\c2ccco2)cc1	Shiga inhibitor 49, CHX counter 29
CCCCCCCCCCCCCCCCCCNC(=O)OC[C@@H](COP(=O)([O-])OCC[n+]1ccsc1)OC	none (no result: Shiga inhibitor, Lassa entry inh, AMA1-RON2 inh, CHX counter)
Cc1ccc(NC(=O)CSc2nc3ccc(NC(=O)c4cccs4)cc3s2)c(C)c1	MARV entry inh inconclusive (no result: Shiga inhibitor, AMA1-RON2 inh, CHX counter)
CCCC(=O)N1CCN(c2nc3ccccc3s2)CC1	Shiga inhibitor 42, CHX counter 42 (no result: MARV entry inh, Lassa entry inh)
COc1ccnc(CSC(N)=Nc2ccccc2OC)c1	Shiga inhibitor 91, CHX counter 75
O=C(CC1SCCNC1=O)Nc1cccc(Cl)c1 (stereo not drawn)	MARV entry inh inconclusive, Shiga inhibitor 39, CHX counter 17
Cc1nnc(OCc2nc3ccccc3n2C)c2ccccc12	Shiga inhibitor 68, CHX counter 33
CC(C)[C@@]1(NC(=O)[C@@H]2C[C@@H]3c4cccc5[nH]cc(c45)C[C@H]3N(C)C2)O[C@@]2(O)[C@@H]3CCCN3C(=O)[C@H](Cc3ccccc3)N2C1=O	MARV entry inh 5.6µM!, Lassa entry inh inconclusive
CCOC(=O)C1(Cc2ccccc2C)CCCN(C(=O)CCn2nccc2C)C1 (stereo not drawn)	none
COc1ccc2c(c1)CC/C(=C/c1ccco1)C2=O	MARV entry inh inconclusive, Shiga inhibitor 120, Lassa entry inh inconclusive, AMA1-RON2 inh inconclusive, CHX counter 56
Cc1ccc(NC(=O)CCC(=O)N2CCOc3ccccc32)c(Cl)c1	Shiga inhibitor 17, CHX counter 11
COc1ccccc1NC(=O)CCc1nc(-c2ccccc2F)no1	CHX counter 16
CCOCCc1nn2c(=O)cc(COC(=O)CNC(=O)c3ccc(F)cc3)nc2s1	none (no result: MARV entry inh, Shiga inhibitor, AMA1-RON2 inh, CHX counter)
NC(=O)c1oc2ccccc2c1NC(=O)c1ccc([N+](=O)[O-])o1	MARV entry inh inconclusive, Shiga inhibitor 28, Lassa entry inh inconclusive
Cc1cccc2[nH]c3c(N4CC=C(c5ccc(F)cc5)CC4)ncnc3c12	MARV entry inh 11µM, Lassa entry inh inconclusive
Cc1ccc(NC(=O)c2scc3c2CCCC3)cc1	MARV entry inh inconclusive, Shiga inhibitor 73.5, Lassa entry inh inconclusive, CHX counter 54.0
S=C(NCc1ccccc1)Nc1ccc2ccccc2c1	MARV entry inh inconclusive, Shiga inhibitor 102, CHX counter 76
NC(=O)c1ccccc1-c1nc(-c2ccccc2)no1	Shiga inhibitor 95, CHX counter 44
CN(C(=O)Oc1ccc(F)cc1)c1ccccc1	MARV entry inh inconclusive
COc1ccc(C(=O)Nc2cc(C)on2)c(OC)c1	Shiga inhibitor 41, CHX counter 38 (no result: MARV entry inh, Lassa entry inh)
Cc1cc(C)c2c(N=NN3CCCCC3)[nH]nc2n1	MARV entry inh inconclusive, Shiga inhibitor 41, CHX counter 38
COc1cccc(-c2ccc(SCC(=O)N3CCOCC3)nn2)c1	none (no result: Lassa entry inh)
Cc1ccc(C)c(NC(=O)CCC(=O)N/N=C/c2cc([N+](=O)[O-])ccc2O)c1	MARV entry inh inconclusive, Lassa entry inh inconclusive
O=C(CCCc1ccncc1)c1ccccc1	none (no result: Shiga inhibitor, CHX counter)
Cc1cc(NC(=O)CCC(=O)N(Cc2cccs2)C(C(=O)NC2CCCC2)c2cccnc2)no1 (stereo not drawn)	none
O=C(CSc1ccc(Cl)cc1)N1CCOCC1	Shiga inhibitor 68, CHX counter 29
O=C(CCn1nnc2ccccc21)N1CCN(c2ccccc2)CC1	Shiga inhibitor 78
CC1(C)OC(=O)C2=C(C[C@@H](CCc3ccccc3)O[C@H]2CCc2cccc(Cl)c2)O1	none (no result: MARV entry inh, Shiga inhibitor, Lassa entry inh, CHX counter)
COc1ccc(-c2nnn(CC(=O)N(CC(=O)NC3CCCC3)c3ccccc3F)n2)cc1OC	Lassa entry inh inconclusive
CSc1ccc(/C=C(\C#N)C(=O)NC2CCCCC2)cc1	MARV entry inh inconclusive
CC(C)NC(=O)C1CCN(C2CCN(Cc3ccc4cccc(F)c4n3)CC2)CC1	none (no result: MARV entry inh, Lassa entry inh)
Cc1cc(NC(=O)c2ccc([N+](=O)[O-])o2)ccc1NC(=O)c1ccco1	Shiga inhibitor 97, CHX counter 36 (no result: MARV entry inh, Lassa entry inh)
CCOC(=O)c1cccc(NC(=O)c2ccc3snnc3c2)c1	Lassa entry inh inconclusive (no result: Shiga inhibitor, AMA1-RON2 inh, CHX counter)
